Source: the supplement of paper PMC6555819

Experiments:
Assay in all cases: PBM binding z-score (relative to random genomic background probes); higher = stronger binding; sequences stand for … in GC…GCGATTGACAGCGTAGAATGAAGG
[1] = test system: RARb homodimer (NR concentration 270 nM)
In short: (§1)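 The probes on custom Agilent 4×180K protein-binding microarrays were double-stranded, with 34-nt variable regions bearing direct-repeat seeds, single-nucleotide variants, half-site ablations and random human genomic background sequences. Incubation lasted 1 h with ligand-free nuclear receptor dimers in PBS pH 7.4, 2% milk, 0.02% Triton X-100, 1 mM DTT, 0.2 mg/mL BSA and 0.4 mg/ml salmon testes DNA. Antibodies against each partner (one per run) detected bound dimers, and fluorescence scans were regression-normalized. Binding z-scores take the random background probes as reference.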

[2] = test system: RARg:RXRa (NR concentration 270 nM, RXRa partner concentration 90 nM)
In short: as §1

[3] = test system: RARg homodimer (NR concentration 270 nM)
In short: as §1

[4] = test system: RXRa DBDmut IVT, anti-RXR (DBD mutation: RXRa K156A/R161A, NR concentration 90 nM)
In short: as §1

[5] = test system: RXRa homodimer (NR concentration 180 nM)
In short: as §1

[6] = test system: THRa:RXRa (NR concentration 90 nM, RXRa partner concentration 90 nM)
In short: as §1

[7] = test system: THRa homodimer (NR concentration 90 nM)
In short: as §1

[8] = test system: VDR:RXRa (NR concentration 270 nM, RXRa partner concentration 90 nM)
In short: as §1

[9] = test system: VDR homodimer (NR concentration 270 nM)
In short: as §1

Sequence	PBM binding z-score [1]	PBM binding z-score [2]	PBM binding z-score [3]	PBM binding z-score [4]	PBM binding z-score [5]	PBM binding z-score [6]	PBM binding z-score [7]	PBM binding z-score [8]	PBM binding z-score [9]
ATCTGTAGGTTAGGGTCATTCAGAAAGTAGGGAA	3.65	4.2	3.96	2.35	5.32	4.19	3.53	4.35	4.36
TCGAGTAGGTTGCGGGGGCATTCAGGGATGAAGA	1.73	2.24	1.59	1.94	1.5	3.75	2.35	3.33	3.45
CTCGAAAGGTCGGTTGAGGTGAGTAAACGGATAA	2.42	2.86	2.8	0.85	2.46	4.97	1.19	2.11	0.238
CATACTAGGTCAAAGGTCAAAGTCGAGCCAACCA	5.51	8.9	7.33	3.12	9.95	4.98	2.11	6.61	3.51
TCGAGTAGTTTACGGGGGCATTCAGGGATGAAGA	1.53	2.16	1.57	2.09	1.48	3.55	1.05	3.09	3.23
ACTAGGAGGACAAAGGTCAGAGCTACGCCAGTGA	4.5	6.01	5.64	0.898	5.85	3.37	0.874	3.45	0.936
AATACAGGGTCACTAGGCCAGAGTGGGTACGAAT	3.17	5.09	4.79	2.59	5.4	3.29	1.4	3.97	3.06
CTATGTAGGTTAAGGTGGTCATTCAGTTTGAAAG	1.42	1.02	1.05	0.518	1.08	1.36	0.282	2.29	0.721
ATGGAAAGGTCGTGAGGTGAGTATACAGAAAGGC	3.62	4.95	4.67	1.52	5.97	3.82	2.1	4	1.72
CCTACTGGGCCAAAACGGTCATTGATGCCGATAA	1.39	0.276	0.635	-0.682	-0.274	-0.206	-0.538	-0.116	-0.184
CGAACTAGGTCACCAGGACAGTGCAGAGGTTGGA	3.73	4.5	5.27	1.53	3.58	3.36	2.27	2.28	0.862
CAAAATAGGTCAAGGTCAAAGTCGGTTTGTGCCA	5.46	6.53	7.1	2.89	6.48	4.48	3.55	5.51	3.72
CGAACTAGGCCACCAGGACAGTGAAGAGGTTGGA	0.689	0.238	0.672	-0.131	-0.0253	0.954	0.3	-0.817	-0.183
